# Values without a mark were called inactive.
# Legend:
# Test in all cases: log2 ratio of Biotin-Ahx-Ub-VS probe labelling (fragment/DMSO); higher = less target engagement (more negative = stronger competition), active = hit call of the paper (q ≤ 0.05, log2 ratio ≤ -1)
# Conditions in all cases: compound concentration: 200 uM; treatment time: 3 h
# ALG13 = biological target: T1, ALG13 (UniProt Q9NP73)
# T1 sequence (whole entry): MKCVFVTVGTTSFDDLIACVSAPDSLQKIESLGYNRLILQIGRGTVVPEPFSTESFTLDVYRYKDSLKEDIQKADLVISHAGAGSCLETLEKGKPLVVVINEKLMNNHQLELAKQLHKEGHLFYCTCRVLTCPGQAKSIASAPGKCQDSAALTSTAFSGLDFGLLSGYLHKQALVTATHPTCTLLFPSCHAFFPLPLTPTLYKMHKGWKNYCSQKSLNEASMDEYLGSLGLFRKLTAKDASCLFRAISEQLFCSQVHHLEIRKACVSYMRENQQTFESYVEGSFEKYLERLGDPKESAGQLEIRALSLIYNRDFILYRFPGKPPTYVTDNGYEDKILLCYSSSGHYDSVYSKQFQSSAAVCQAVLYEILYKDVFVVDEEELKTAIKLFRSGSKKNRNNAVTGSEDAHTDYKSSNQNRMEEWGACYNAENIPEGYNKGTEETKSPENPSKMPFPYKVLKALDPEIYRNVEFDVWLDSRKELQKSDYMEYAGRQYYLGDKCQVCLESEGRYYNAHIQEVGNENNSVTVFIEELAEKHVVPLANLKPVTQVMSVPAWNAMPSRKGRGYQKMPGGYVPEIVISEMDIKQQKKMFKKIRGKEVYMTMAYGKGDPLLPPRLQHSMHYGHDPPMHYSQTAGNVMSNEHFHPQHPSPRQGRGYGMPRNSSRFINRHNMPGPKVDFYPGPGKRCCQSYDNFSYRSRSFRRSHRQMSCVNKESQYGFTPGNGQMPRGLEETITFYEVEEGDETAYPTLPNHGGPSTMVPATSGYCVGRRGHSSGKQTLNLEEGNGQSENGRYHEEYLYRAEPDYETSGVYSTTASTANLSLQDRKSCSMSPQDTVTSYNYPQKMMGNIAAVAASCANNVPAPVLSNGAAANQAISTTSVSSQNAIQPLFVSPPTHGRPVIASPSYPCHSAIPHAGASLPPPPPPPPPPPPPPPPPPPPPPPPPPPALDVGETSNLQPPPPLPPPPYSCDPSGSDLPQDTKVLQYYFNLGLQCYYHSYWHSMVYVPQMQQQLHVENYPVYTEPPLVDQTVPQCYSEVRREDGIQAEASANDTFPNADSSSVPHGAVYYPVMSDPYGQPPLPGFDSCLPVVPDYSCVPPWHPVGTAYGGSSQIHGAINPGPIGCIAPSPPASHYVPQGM
# Procedure, shortened: (§1)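 In triplicate, 495 µg of HEK293T lysate per sample was incubated with fragment at 200 µM or vehicle for 3 h. Biotin-Ahx-Ub-VS was then added to 0.5 µM final for 1 h, and labelled DUBs were captured with NeutrAvidin, digested with LysC and trypsin, and measured by diaPASEF LC-MS/MS. Data are average log2 fragment/vehicle ratios by unpaired t-test from global-median-normalised Spectronaut label-free quantities, restricted to proteins with ≥2 unique peptides.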
# ATXN3 = ATXN3 (UniProt P54252)
# Sequence of ATXN3 (P54252 whole entry): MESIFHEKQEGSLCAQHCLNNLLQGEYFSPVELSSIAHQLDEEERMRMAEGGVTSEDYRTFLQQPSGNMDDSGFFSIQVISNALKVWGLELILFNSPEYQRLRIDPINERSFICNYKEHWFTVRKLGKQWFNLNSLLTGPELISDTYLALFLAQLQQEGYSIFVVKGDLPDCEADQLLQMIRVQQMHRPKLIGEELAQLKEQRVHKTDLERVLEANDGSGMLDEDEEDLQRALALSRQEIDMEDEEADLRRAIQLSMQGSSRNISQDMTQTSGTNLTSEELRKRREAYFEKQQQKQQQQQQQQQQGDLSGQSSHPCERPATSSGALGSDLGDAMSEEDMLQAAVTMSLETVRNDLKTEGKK
# Procedure, shortened: as §1
# BAP1 = biological target: T2, BAP1 (UniProt Q92560)
# T2 sequence (whole entry): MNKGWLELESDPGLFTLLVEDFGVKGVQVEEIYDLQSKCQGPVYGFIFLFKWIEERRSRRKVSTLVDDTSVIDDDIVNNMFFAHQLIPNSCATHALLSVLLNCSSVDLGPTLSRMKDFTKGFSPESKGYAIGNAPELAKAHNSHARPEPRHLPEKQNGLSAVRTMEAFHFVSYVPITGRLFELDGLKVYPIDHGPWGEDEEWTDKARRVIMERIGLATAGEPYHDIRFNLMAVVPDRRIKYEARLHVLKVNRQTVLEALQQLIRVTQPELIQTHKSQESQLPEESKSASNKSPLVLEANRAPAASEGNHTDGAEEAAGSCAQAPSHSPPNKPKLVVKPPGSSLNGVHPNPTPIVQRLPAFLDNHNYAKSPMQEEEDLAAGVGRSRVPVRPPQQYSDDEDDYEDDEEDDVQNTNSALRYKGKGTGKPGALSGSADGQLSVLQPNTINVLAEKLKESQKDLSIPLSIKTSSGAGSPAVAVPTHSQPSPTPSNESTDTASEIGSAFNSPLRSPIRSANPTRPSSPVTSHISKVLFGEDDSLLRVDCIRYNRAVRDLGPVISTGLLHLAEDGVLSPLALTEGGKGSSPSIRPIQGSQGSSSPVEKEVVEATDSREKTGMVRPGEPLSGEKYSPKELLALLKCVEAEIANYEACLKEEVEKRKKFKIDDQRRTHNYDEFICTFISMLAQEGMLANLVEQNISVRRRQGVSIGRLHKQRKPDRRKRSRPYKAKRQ
# Procedure, shortened: as §1
# EIF3F = EIF3F (UniProt O00303)
# Sequence of EIF3F (O00303 whole entry): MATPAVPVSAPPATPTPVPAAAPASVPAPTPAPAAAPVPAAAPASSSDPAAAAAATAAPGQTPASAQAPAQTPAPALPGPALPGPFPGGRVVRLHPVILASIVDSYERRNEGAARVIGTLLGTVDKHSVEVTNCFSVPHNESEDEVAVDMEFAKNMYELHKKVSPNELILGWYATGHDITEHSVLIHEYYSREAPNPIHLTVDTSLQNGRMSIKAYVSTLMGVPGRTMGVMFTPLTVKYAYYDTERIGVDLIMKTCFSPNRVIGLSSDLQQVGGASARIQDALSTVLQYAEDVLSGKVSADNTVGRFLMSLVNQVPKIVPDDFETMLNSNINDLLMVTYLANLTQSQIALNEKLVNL
# Procedure, shortened: as §1
# EIF3H = EIF3H (UniProt O15372)
# Sequence of EIF3H (O15372 whole entry): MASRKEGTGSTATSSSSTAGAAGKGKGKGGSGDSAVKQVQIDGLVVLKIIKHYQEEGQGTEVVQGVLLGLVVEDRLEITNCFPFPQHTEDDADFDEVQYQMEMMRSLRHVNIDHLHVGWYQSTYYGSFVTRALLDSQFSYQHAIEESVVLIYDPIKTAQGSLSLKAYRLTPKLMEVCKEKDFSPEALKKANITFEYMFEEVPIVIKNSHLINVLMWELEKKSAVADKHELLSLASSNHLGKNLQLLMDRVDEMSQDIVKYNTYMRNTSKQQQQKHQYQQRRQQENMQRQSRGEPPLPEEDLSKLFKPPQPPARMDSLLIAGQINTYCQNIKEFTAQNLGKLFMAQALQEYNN
# Procedure, shortened: as §1
# FAM105A = biological target: T3, FAM105A (UniProt Q9NUU6)
# T3 sequence (whole entry): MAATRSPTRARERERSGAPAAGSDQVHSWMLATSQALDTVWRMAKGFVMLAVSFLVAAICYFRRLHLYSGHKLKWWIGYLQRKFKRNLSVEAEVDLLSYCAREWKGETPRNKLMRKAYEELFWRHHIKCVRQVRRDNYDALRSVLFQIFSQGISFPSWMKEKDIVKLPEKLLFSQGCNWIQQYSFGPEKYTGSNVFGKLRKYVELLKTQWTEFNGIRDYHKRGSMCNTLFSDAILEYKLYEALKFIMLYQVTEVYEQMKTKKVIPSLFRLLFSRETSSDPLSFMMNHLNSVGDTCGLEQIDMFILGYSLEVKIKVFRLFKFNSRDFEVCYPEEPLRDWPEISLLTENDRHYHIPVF
# Procedure, shortened: as §1
# OTUB1 = OTUB1 (UniProt Q96FW1)
# Sequence of OTUB1 (Q96FW1 whole entry): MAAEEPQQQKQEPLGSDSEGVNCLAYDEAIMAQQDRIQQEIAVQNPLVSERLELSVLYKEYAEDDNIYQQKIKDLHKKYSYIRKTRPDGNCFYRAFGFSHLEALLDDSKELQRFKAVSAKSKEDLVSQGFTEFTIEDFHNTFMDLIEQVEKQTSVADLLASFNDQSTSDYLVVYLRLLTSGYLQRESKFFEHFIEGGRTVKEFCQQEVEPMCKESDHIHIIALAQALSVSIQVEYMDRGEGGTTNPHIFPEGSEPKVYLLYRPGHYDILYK
# Procedure, shortened: as §1
# OTUD4 = biological target: T4, OTUD4 (UniProt Q01804)
# T4 sequence (whole entry): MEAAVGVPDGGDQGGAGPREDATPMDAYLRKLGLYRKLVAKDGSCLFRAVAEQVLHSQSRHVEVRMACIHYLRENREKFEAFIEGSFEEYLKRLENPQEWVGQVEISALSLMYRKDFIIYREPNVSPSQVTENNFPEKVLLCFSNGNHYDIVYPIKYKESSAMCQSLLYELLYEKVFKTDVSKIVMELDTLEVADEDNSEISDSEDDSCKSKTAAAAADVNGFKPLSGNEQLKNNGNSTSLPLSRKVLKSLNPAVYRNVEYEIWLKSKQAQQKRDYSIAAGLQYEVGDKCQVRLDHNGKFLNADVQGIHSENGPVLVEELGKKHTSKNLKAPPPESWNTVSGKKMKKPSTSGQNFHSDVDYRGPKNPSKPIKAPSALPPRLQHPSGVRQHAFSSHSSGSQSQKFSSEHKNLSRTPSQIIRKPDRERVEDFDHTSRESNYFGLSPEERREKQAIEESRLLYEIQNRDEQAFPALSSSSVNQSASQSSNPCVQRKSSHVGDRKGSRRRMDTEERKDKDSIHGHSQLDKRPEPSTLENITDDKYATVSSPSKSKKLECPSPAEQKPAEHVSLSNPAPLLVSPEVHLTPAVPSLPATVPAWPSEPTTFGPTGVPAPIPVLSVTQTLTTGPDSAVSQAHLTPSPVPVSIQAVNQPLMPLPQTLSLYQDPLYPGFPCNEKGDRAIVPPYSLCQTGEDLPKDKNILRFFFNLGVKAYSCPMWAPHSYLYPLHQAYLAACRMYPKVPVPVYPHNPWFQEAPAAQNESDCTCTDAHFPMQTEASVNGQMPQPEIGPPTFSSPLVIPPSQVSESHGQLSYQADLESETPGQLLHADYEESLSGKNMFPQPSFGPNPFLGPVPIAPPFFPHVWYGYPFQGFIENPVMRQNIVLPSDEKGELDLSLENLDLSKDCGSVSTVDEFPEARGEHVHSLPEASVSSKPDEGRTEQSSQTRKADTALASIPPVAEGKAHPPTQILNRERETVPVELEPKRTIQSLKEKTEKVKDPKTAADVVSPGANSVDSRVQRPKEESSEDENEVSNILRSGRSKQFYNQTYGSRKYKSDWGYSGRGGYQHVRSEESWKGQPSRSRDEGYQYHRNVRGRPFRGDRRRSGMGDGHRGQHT
# Procedure, shortened: as §1
# OTUD5 = biological target: T5, OTUD5 (UniProt Q96G74)
# T5 sequence (whole entry): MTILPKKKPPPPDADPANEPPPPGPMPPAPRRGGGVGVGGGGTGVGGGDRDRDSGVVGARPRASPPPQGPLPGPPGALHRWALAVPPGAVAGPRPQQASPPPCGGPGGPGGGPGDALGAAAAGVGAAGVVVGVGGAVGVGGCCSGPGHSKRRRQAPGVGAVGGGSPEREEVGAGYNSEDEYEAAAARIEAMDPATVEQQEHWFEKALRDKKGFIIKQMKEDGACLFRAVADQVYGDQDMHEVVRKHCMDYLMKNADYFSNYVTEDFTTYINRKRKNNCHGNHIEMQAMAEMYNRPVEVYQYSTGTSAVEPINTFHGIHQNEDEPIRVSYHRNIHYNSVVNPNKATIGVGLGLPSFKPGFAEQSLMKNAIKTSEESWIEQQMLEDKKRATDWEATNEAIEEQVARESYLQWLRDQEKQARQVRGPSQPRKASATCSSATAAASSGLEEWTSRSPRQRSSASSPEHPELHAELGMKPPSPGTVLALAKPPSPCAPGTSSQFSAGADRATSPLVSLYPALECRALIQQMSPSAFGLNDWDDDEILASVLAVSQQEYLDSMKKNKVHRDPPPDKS
# Procedure, shortened: as §1
structure (smiles),measurement,setting,value
CCN(Cc1ccc(C#N)cc1F)C(=O)CCl,log2 ratio of Biotin-Ahx-Ub-VS probe labelling,ALG13,0.0792
same,log2 ratio of Biotin-Ahx-Ub-VS probe labelling,ATXN3,-1.1 (active)
same,log2 ratio of Biotin-Ahx-Ub-VS probe labelling,BAP1,-0.691
same,log2 ratio of Biotin-Ahx-Ub-VS probe labelling,EIF3F,-0.201
same,log2 ratio of Biotin-Ahx-Ub-VS probe labelling,EIF3H,0.0146
same,log2 ratio of Biotin-Ahx-Ub-VS probe labelling,FAM105A,0.124
same,log2 ratio of Biotin-Ahx-Ub-VS probe labelling,OTUB1,-0.377
same,log2 ratio of Biotin-Ahx-Ub-VS probe labelling,OTUD4,-0.686
same,log2 ratio of Biotin-Ahx-Ub-VS probe labelling,OTUD5,-0.653

# From the supplement of paper PMC11732987, “Enantioselective OTUD7B fragment discovery through chemoproteomics screening and high-throughput optimisation” (Communications Chemistry, 2025)
